Screening data (PubChem BioAssay)
INS promoter inh: TRM-6 insulin promoter activity inhibition; 130,000 compounds, 0.9% hits; TRM-6 cells (human fetal islet line), insulin promoter-eGFP reporter, imaging; reporter expression induced with tamoxifen; inhibition, % at 2 µM;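 active = inhibition above the mean plus 3 SD, with well images judged a real hit on visual review, cut at about 60% in these data, passing the limit was not always enough; inconclusive = inhibition over the cutoff but images rejected on review; inactive = inhibition not above the cutoff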
Autophagy mod: autophagy modulation, high-content screen | 190,000 compounds, 0.98% hits | calls only at 10 µM (by protocol) | MEF GFP-LC3 puncta imaging; test concentration mostly 10 µM;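 active = percentage of spot-positive cells more than 3 SD above its plate mean, without a fluorescence outlier flag or 80% toxicity; inconclusive = no clear call, values can overlap the other calls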
WT yeast gro inh: growth inhibition of WT yeast, mitochondrial fusion screen; mitochondrial fusion phenotypic screen, WT strain; inhibition, % at 10 µM; 190,000 compounds, 2.1% hits; in the data active = inhibition above about 58%; tested in S. cerevisiae
Ins promoter up: MIN6 insulin promoter up-regulation. 190,000 compounds, 0.3% hits. z-score at 5 µM. MIN6 insulin promoter-GFP reporter, high-content imaging; hits give high values;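 active = z-score above 3 at 5 µM with at least 500 cells counted in the well; inconclusive = wells under 500 cells, flagged as cytotoxic or low count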
Lmaj promast: Leishmania major promastigote growth inhibition | Leishmania major promastigotes, resazurin fluorescence viability | inhibition, % at 10 µM | 200,000 compounds, 9% hits | AID 1063; in the data active = inhibition above about 50%;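 note: promastigotes grown with compound for 44 hours at 28 °C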
Hits are given with their value; . = inactive; ? = inconclusive; / = not tested or not shown; + = active, no number. Rows were chosen to be rich in hits. Some 11% of all compounds tested hit in one or more screens of this group.

SMILES	INS promoter inh	Autophagy mod	WT yeast gro inh	Ins promoter up	Lmaj promast
c1ccc(-c2ccccc2OCCOCCN2CCNCC2)cc1	/	.	.	.	82
Oc1ccccc1Nc1nc(NCc2ccccc2)c2ccccc2n1	/	.	86	.	100
CCOc1ccccc1N1CCN(Cc2ccc(OC)c(OC)c2)CC1	/	.	.	.	.
CN(Cc1ccccc1)C(=O)c1cccc(NC(=O)c2ccco2)c1	.	.	.	.	100
Clc1ccccc1CN1CCN(CCCc2ccccc2)CC1	.	.	.	.	93
CCCn1c(NC(=S)Nc2ccccc2)nc2ccccc21	.	.	.	.	.
COc1ccc(NC(=O)CSc2nnc(C3CCCCC3)n2-c2ccccc2)cc1	.	.	.	.	69.7
CCCCNc1ncnc2c1cnn2-c1ccc(Cl)cc1	/	.	.	.	.
COc1ccc(/C=C(\C#N)c2nc3ccc(C)cc3[nH]2)cc1Oc1ccc(C(F)(F)F)cc1[N+](=O)[O-]	/	+	.	.	.
CC1CN(c2nn3c(=O)c4ccccc4nc3c3ccccc23)CC(C)O1 (stereo not given)	/	.	.	.	.
Cc1cc(-c2nn(-c3ccccc3)cc2/C=C2\SC(N)=NC2=O)ccc1OC(C)C	.	.	.	.	.
COc1ccc(Nc2nc(C)c(-c3ccccc3)s2)cc1	/	.	66	.	.
CC(C)(CC(=O)O)CC(=O)NCc1c(Cl)cccc1Oc1ccccc1	/	/	/	.	/
O=S(=O)(c1ccccc1)c1nc(-c2ccco2)oc1NCCN1CCOCC1	.	.	.	.	.
Cc1ccc(CSc2nc3c(c(N(C)C)n2)CCCC3)cc1	.	.	78.2	.	.
COc1ccc(CC2(CO)CCN(CC3=Cc4cc(Cl)ccc4OC3)CC2)cc1	.	.	.	.	89
CC1(C)CC(=O)C2=C(C1)Oc1nc3ccccc3cc1C2C(C#N)C#N (stereo not given)	.	.	.	.	100
COC(=O)c1ccccc1Sc1ncnc2onc(C)c12	.	.	.	.	57
CN(C)c1ncc(S(=O)(=O)c2ccccc2)c(-c2ccc(Cl)cc2Cl)n1	/	.	.	.	.
Cc1cccc2sc(NNC(=O)c3ccc(S(=O)(=O)N4CC(C)CC(C)C4)cc3)nc12 (stereo not given)	.	.	.	.	99
COc1ccc(Oc2cccc(Cl)c2CNC(=O)CCC(=O)O)cc1	/	/	/	.	/
CCOC(=O)c1cc(=O)c2ccc(OCC(=O)Nc3ccccc3)cc2o1	/	/	/	.	/
Cc1ccc(C)c(Nc2ncccc2C(=O)NCc2cccs2)c1	.	.	64	.	.
O=C(CCN1C(=O)C2C3C=CC(C3)C2C1=O)N1CCN(c2cccc(Cl)c2)CC1 (stereo not given)	.	.	.	.	55.6
CCC(=O)Nc1ccc(-c2nnc(SCc3ccc(C(=O)Nc4nccs4)cc3)n2CC)cc1	/	.	60.3	.	.
SMILES	INS promoter inh	Autophagy mod	WT yeast gro inh	Ins promoter up	Lmaj promast
Cc1sc2ncnc(NCCN3CCOCC3)c2c1C	.	.	.	.	.
CC(NC(=O)C1CCCCC1)C(c1cccs1)N1CCN(C)CC1 (stereo not given)	/	/	/	.	/
CCC1CCCCN1C(=O)c1ccc(OC2CCN(C(=O)C3CC3)CC2)cc1 (stereo not given)	/	.	.	.	.
CCN(CC)S(=O)(=O)c1cc(C(=O)NCCN2CCOCC2)ccc1Cl	/	.	.	.	.
CCNC(=O)COc1cccc(C(=O)NCc2ccccc2)c1	.	.	.	.	51
Cc1cc(=O)n2[nH]c(-c3ccc(F)cc3)cc2n1	/	.	60	.	.
COc1ccc(NC(=O)CS(=O)(=O)c2cn(CC(=O)N3CCOCC3)c3ccccc23)cc1	.	.	.	.	.
COC(=O)N/N=C/C1=CCC2CC1C2(C)C (stereo not given)	/	.	.	.	58.1
CCOC(=O)c1c(C)n(-c2ccc(C)cc2)c2ccc(O)c(CN(C)C)c12	.	.	.	.	99
CC(=C1C(=O)c2ccccc2C1=O)N1CCN(Cc2ccccc2)CC1	.	.	.	.	.
O=C(c1cc2nc(-c3ccc(Cl)cc3)cc(C(F)(F)F)n2n1)N1CCOCC1	/	.	.	.	.
COc1ccc(Cl)cc1C(=O)NCC(C)C	/	.	.	.	.
CCN(CC)c1ccc(/C=C2\CCC(/C=N/NC(=O)c3ccc(=O)n(C)c3)=C2N2CCOCC2)cc1	/	+	.	.	.
COc1ccc(-c2ncncc2-c2csc(C)n2)c(O)c1OC	.	.	.	/	.
Cc1ccc(S(=O)(=O)Oc2ccc(/C=N/NC(=O)c3cccnc3)cc2)cc1	/	.	.	.	.
Cc1cc(C)cc(C(=O)N2CC(C)OC(C)C2)c1 (stereo not given)	.	.	.	/	.
O=c1c2ccccc2c(C=Nc2cccc(O)c2)c(O)n1-c1ccc2c(c1)OCO2	.	.	.	.	.
CN1CCN(C(=O)c2cnn3c(C(F)(F)F)cc(-c4cccs4)nc23)CC1	.	.	.	.	.
Cc1ccc(S(=O)(=O)N(C)C)cc1NC(=O)COC(=O)/C(=C/c1ccc(F)cc1)c1cccs1	64	.	.	.	.
Fc1ccc(N2CCN(c3nc(CN4CCOCC4)nc4scc(-c5ccccc5)c34)CC2)cc1	/	.	78.1	.	66.9
O=C(c1ccccc1)c1ccc(OCC(O)CN2CCOCC2)cc1 (stereo not given)	.	.	/	/	.
COc1ccc(-n2c(Cc3cccn3C)nnc2SCC(=O)NCc2ccc(F)cc2)cc1	/	.	.	.	.
Cc1ccc(OCC(=O)c2cc(C)n(C)c2C)c([N+](=O)[O-])n1	.	.	.	.	52.9
CCOC(=O)CNC(=O)c1cc(-c2ccccn2)nc2c(C)c(Cl)ccc12	/	.	.	.	.
Cc1cc(SCC(=O)c2cccs2)nc2c(C)cccc12	.	.	.	.	.
SMILES	INS promoter inh	Autophagy mod	WT yeast gro inh	Ins promoter up	Lmaj promast
Cc1cc(Nc2ccccc2)n(C(=O)c2ccc(Cl)cc2)n1	.	.	.	.	.
O=C1CCC(=O)N1c1ccc(NCc2ccccc2Cl)c([N+](=O)[O-])c1	.	.	.	.	67
COc1ccc(CCNC(=O)C(=O)NCc2ccccn2)cc1	/	.	.	.	.
CC(=O)Oc1ccc(N(C(C)=O)S(=O)(=O)c2cccs2)cc1	.	.	66	.	.
O=C(N/N=C/c1cccc(Oc2ccccc2)c1)c1ccccc1Br	/	.	.	.	95
CCN(Cc1ccccc1)c1ccc(/C=N/NC(=O)c2cccc(S(=O)(=O)N3CCOCC3)c2)cc1	.	.	.	.	91
COCCCN1C(=O)c2[nH]nc(-c3ccccc3O)c2C1c1cccc(Cl)c1 (stereo not given)	/	+	.	/	.
COc1ccc(CNCCC2(C(C)C)CCOC(C)(C)C2)cc1 (stereo not given)	/	/	/	.	/
c1ccc(N2CCN(c3nc(-c4ccccn4)nc4ccccc34)CC2)cc1	/	.	.	.	100
CCOC(=O)C1CCN(CCC(=O)Nc2cccc(Cl)c2)CC1	/	.	.	.	93
O=[N+]([O-])c1cccc(/C=N/Nc2nc(NCc3ccccc3)nc(N3CCOCC3)n2)c1O	/	.	.	.	99
